This is a sample that favours compounds with a hit; in the whole collection about 4.1% have one here.
GRIN3A LBD mod: modulates the human NR3A ligand-binding domain; NR3A LBD differential scanning fluorimetry, Tm shift; 0% = protein alone, 100% = glycine-bound protein; Tm shift relative to glycine control, % at 25 µM; AID 1259313; 2.5% of 340,000 active;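 active = melting temperature shift of at least 10% of the positive control shift, at one fixed dose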
MIN6 prolif: induces beta-cell replication in MIN6 cells | MIN6 cells proliferation, ATPlite luminescence, 48 h; cells starved in 0.2% serum; 100% = growth in 10% serum | proliferation, % at 10 µM | 0.29% of 330,000 active | AID 2380;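 active = compounds whose signal lies at least 3.5 SD above the mean of all wells on their plate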
FAS TE block: blocks the thioesterase domain of human fatty acid synthase. P49327. 0.67% of 360,000 active. inhibition, % at 15 µM. recombinant FAS-TE, OMFH fluorogenic substrate, fluorescence endpoint;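 active = compounds whose normalised, plate-corrected inhibition of enzyme fluorescence in the single-dose primary screen is 50% or more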
pCIP destab: lowers stability of the mouse p/CIP coactivator protein; 0.01% of 290,000 active; F442A p/CIP-EGFP cells, EGFP fluorescence, 16 h; decrease of EGFP signal, % at 10 µM; Q05BA5; AID 1984;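 active = EGFP signal decrease of at least 30% at 10 µM or well 3 SD below plate mean, unless failing retest; inactive = the rest, including hits failing retest or dose response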
MPTP block: inhibitors of mitochondrial permeability transition pore | 1.4% of 360,000 active | isolated mouse mitochondria, Ca2+ swelling absorbance, 30 min | inhibition, % at 10 µM;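 active = inhibition of 50% or more, scaled per plate between neutral and stimulator controls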
MPTP counter: Rhodamine 123 counter-screen of mitochondrial pore hits; AID 624504; isolated mitochondria, membrane potential, Rhodamine 123 fluorescence; 78% of 5,000 active; inhibition, % at 10 µM; shares compounds with MPTP block; in the data active = inhibition above about 22%
MPTP abs DR: dose response confirmation of mitochondrial permeability transition pore inhibitors | shares compounds with MPTP block | isolated mitochondria swelling, absorbance | IC50, µM | 58% of 780 active; in the data active = IC50 below about 20 µM
MPTP cs DR: active in counter-screen for permeability transition pore inhibitors; shares compounds with MPTP block; isolated mitochondria counterscreen, fluorescence read-out; IC50, µM; 49% of 780 active; AID 651564; in the data active = IC50 below about 80 µM
Large screens that a line does not name were inactive (follow-up assays come after a bar, where shown).

O=C(Nc1cccc(S(=O)(=O)N2CCCCCC2)c1)c1ccc(Cl)nc1	none (no result: pCIP destab)
CN1CCN(CCOC2Cc3ccccc3Sc3ccc(Cl)cc32)CC1 (stereo not given)	MPTP block 90 | MPTP counter inactive | MPTP abs DR 6.5 | MPTP cs DR inactive
C[C@@H]1CN([C@H](C)CO)C(=O)CCCn2nncc2CO[C@@H]1CN(C)S(=O)(=O)c1cccc(F)c1	none (no result: GRIN3A LBD mod, MIN6 prolif, pCIP destab)
CCOC(=O)C(C)On1c(-c2cccc(Cl)c2)nc2ccc([N+](=O)[O-])cc21 (stereo not given)	GRIN3A LBD mod 10, MPTP block 87 | MPTP counter 99
Cc1ccc(NC(=O)CSc2ncnc3ccccc23)cc1S(=O)(=O)N1CCCCC1	MPTP block 79 | MPTP counter 71
Nc1ccccc1N=c1ssnc1Cl	none (no result: MIN6 prolif)
COc1ccc2o/c(=N\O)c(C(=O)Nc3ccccc3OC)cc2c1	none
COc1ccc([C@H]2CC(=O)C=C(c3ccnc4ccc(Cl)cc34)C2)cc1	MPTP block 89 (no result: pCIP destab) | MPTP counter 99
COc1ccc(NC(=O)C[C@H]2C(=O)N(c3ccccc3)C[C@@H]2CSC)cc1	none (no result: GRIN3A LBD mod, MIN6 prolif, pCIP destab)
Cc1occc1-c1nnc(SCC(=O)Nc2nc(C(C)(C)C)cs2)o1	MPTP block 94.4 | MPTP counter 89.7
CC1(C(=O)NS(=O)(=O)C2CC2)CCN(C(=O)c2ccc(F)cc2Cl)C1 (stereo not given)	none (no result: GRIN3A LBD mod, MIN6 prolif, pCIP destab)
Cc1c(C(=O)Nc2nnc(C(F)(F)F)s2)oc2ccccc12	MPTP block 67 | MPTP counter inactive | MPTP abs DR 6.5 | MPTP cs DR <2.5
Cn1c(Oc2cccnc2CN2CCCC2)nc2cc(-c3cccc(C(F)(F)F)c3)sc2c1=O	none (no result: GRIN3A LBD mod, MIN6 prolif, pCIP destab)
CCSc1nnc(NC(=O)[C@@H](NC(=O)c2cccc(C)c2)C(C)C)s1	none
CCOC(=O)[C@]12CCC=C1N(Cc1ccccc1)C(=O)[C@H](CC(=O)N1CCOCC1)C2	none (no result: GRIN3A LBD mod, MIN6 prolif, pCIP destab)
O=C(NNC(=O)c1ccccc1O)c1ccc(Cl)c(S(=O)(=O)N2CCc3ccccc32)c1	MPTP block 107 (no result: pCIP destab) | MPTP counter 76
O=C(O)c1ccc(S(=O)(=O)NN=Cc2c[nH]c3ccccc23)cc1	none (no result: GRIN3A LBD mod, MIN6 prolif, pCIP destab)
O=C(O)c1ccc(N=C2c3ccccc3-c3ccccc32)cc1	none (no result: MIN6 prolif, pCIP destab)
S=C(NCCc1ccccc1)Nc1ccc(Cl)cc1	GRIN3A LBD mod 27, MPTP block 100 | MPTP counter 90
S=C(Nc1ccc(Cl)cc1)Nc1ccc2cn[nH]c2c1	GRIN3A LBD mod 26, MPTP block 93 | MPTP counter 89
O=C(C[C@H]1C[C@H](C(=O)N2CCOCC2)[C@@]2(CCC3CCCC3)c3[nH]c4cc(-c5ccco5)ccc4c3CCN2C1=O)NCC12CC3CC(CC(C3)C1)C2	none (no result: MIN6 prolif, pCIP destab)
COc1ccccc1Nc1nc(NCc2ccco2)c2ccccc2n1	MPTP block 71 | MPTP counter 84
O=C(N/N=C/c1c[nH]c2ccccc12)c1ccccc1Cl	none
O=c1[nH]c2ccc(NC(=S)Nc3ccc(Cl)cc3)cc2[nH]1	MPTP block 56 | MPTP counter 103
CSCCC(c1nc2ccccc2[nH]1)n1c(=O)c(-c2ccco2)nc2ccccc21 (stereo not given)	none (no result: GRIN3A LBD mod, MIN6 prolif, FAS TE block, pCIP destab)
COCCn1c(SCC(=O)N(C)C2CCS(=O)(=O)C2)nc2ccccc2c1=O (stereo not given)	none
NC(c1csc(Nc2ccc(C(=O)NCCCO)cn2)n1)c1ccccc1Cl (stereo not given)	none (no result: GRIN3A LBD mod, MIN6 prolif, pCIP destab)
O=C(Nc1ccc(-c2nc3ccccc3o2)cc1)c1ccc(N2CCOCC2)c([N+](=O)[O-])c1	GRIN3A LBD mod 14, MPTP block 87 | MPTP counter 64
CC1(C)CC(N=Cc2c(O)n(Cc3ccc4c(c3)OCO4)c(=O)c3ccccc23)CC(C)(C)N1	MPTP block 53 | MPTP counter inactive | MPTP abs DR 4.9 | MPTP cs DR inactive
N#C/C(=N\Nc1ccc(Cl)cc1)C(=O)c1ccccc1	MPTP block 96 | MPTP counter 83
CCOC(=O)c1ccc(N/N=C/c2cc(Br)cc([N+](=O)[O-])c2O)cc1	GRIN3A LBD mod 19, MPTP block 74 | MPTP counter 21
COc1ccc(NC(=O)CSc2ncccc2C(=O)OC(C)C)cc1OC	MPTP block 71 | MPTP counter 60
COc1ccc(/C=N/NC(=O)c2nn(C)cc2Br)cc1CSCc1ccco1	none
COc1ccc(COc2ccccc2C(=O)NCc2ccccc2)cc1F	MPTP block 96 | MPTP counter 88
O=C(NCc1ccccc1)c1cc(C2COCCN2C(=O)OCCF)on1 (stereo not given)	none (no result: GRIN3A LBD mod, MIN6 prolif, pCIP destab)
Cc1ccc(-c2csc(Nc3ccc(S(N)(=O)=O)cc3)n2)o1	none
Cc1c(N=Cc2c(O)n(C)c(=O)c3ccccc23)c(=O)n(-c2ccccc2)n1C	none
Cc1cccc(OCCCCNCc2ccccc2)c1	MPTP block 59 | MPTP counter inactive | MPTP abs DR 6.8 | MPTP cs DR inactive
CCOc1cc(C(=O)OCC(=O)Nc2ccc(SC(F)F)cc2)cc(OCC)c1OCC	MPTP block 50 | MPTP counter 61
Cc1c(Cl)cccc1NC(=S)NCCc1ccc(C(F)(F)F)cc1	MPTP block 98 | MPTP counter 96
O=C(COc1ccc([N+](=O)[O-])cc1)NNC(=O)C1COc2ccccc2O1 (stereo not given)	none (no result: GRIN3A LBD mod, MIN6 prolif, pCIP destab)
COC(=O)[C@]12CCCCC=C1N(Cc1ccco1)C(=O)[C@H](CC(=O)NCc1cccs1)C2	none (no result: GRIN3A LBD mod, MIN6 prolif, pCIP destab)
O=C(c1cccc(S(=O)(=O)N2CCCCC2)c1)N1CCCCC1	none
FC(F)(F)c1cccc(NC(=S)NC2CCCC2)c1	MPTP block 100 | MPTP counter 83
S=C(NCc1ccc(Cl)cc1Cl)Nc1ccccc1	GRIN3A LBD mod 12.7, MPTP block 95.3 | MPTP counter 95.3
Cc1csc(SCC(=O)Nc2nc(-c3ccccc3)cs2)n1	none
OC[C@@H]1CN(Cc2ccc(-c3ccccc3)cc2)C[C@H](n2cnc3c(N4CCCC4)ncnc32)O1	none (no result: GRIN3A LBD mod, MIN6 prolif, pCIP destab)
COc1ccc2c(COC(=O)CNS(=O)(=O)c3ccc(C)c(C)c3)cc(=O)oc2c1	none (no result: pCIP destab)
Cc1ccc(NC(=O)CSc2ncnc3ccccc23)cc1S(=O)(=O)N1CCOCC1	none
O=C(Nc1nc2ccccc2[nH]1)c1cccc([N+](=O)[O-])c1	none
CC(=O)c1ccc(OC2(C)CCN(Cc3cc4ccccc4[nH]3)C2)cc1 (stereo not given)	none (no result: GRIN3A LBD mod, MIN6 prolif, pCIP destab)
Cn1cc(NC(=O)Nc2ccc(C(F)(F)F)cc2)c(C(F)(F)F)n1	MPTP block 66 | MPTP counter 86
O=[N+]([O-])c1cc(C(F)(F)F)ccc1NCCCCNS(=O)(=O)c1ccc(Cl)cc1	MPTP block 86 | MPTP counter 90
Cc1c(C(=O)NN)[nH]c2ccc([N+](=O)[O-])cc12	none
Cc1cc(-c2ccc(C)c(S(=O)(=O)NCCCN3CCN(c4ccccc4F)CC3)c2)on1	MPTP block 72 | MPTP counter 85
O=C1N/C(=N/NC(=O)c2cccc3ccccc23)S/C1=C\c1ccccc1OCc1ccccc1	none (no result: MIN6 prolif)
